Assay results from the supplement of paper PMC4166925.
± gives the standard deviation of the averaged measurements. Whole data set: some 33,000 sequences, median “E-score (dimensionless, -0.5 to 0.5)” near -0.046, cut for the highest 2% near 0.36. The entries come from a sample that favours the highest values as a whole.

Each sequence was assayed on T1, SpTbr T-box DNA-binding domain (GST fusion) (assay: PBM E-score of 8-mer (E-score (dimensionless, -0.5 to 0.5)); Tbr is Tbrain of the sea star Patiria miniata (Pm) or the sea urchin Strongylocentrotus purpuratus (Sp); higher = stronger binding preference). Details: the construct has about 5 more residues each side.
T1 sequence: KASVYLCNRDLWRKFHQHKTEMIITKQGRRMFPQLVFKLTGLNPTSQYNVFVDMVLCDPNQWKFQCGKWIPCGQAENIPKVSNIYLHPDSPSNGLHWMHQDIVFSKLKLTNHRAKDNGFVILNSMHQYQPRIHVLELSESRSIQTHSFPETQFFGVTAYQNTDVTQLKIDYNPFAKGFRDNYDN
Outline: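 GST-fused Tbr T-box DNA-binding domains (the whole T-box plus about five flanking residues) were expressed in BL21 E. coli at 20 °C and purified by glutathione affinity chromatography. Universal Agilent oligonucleotide arrays were made double-stranded by primer extension, incubated with 200 nM protein in PBS (pH 7.5), then scanned and quantified. Every ungapped 8-mer was scored from probe intensities. The Universal PBM Analysis Suite gave each word an enrichment E-score, averaged over duplicate arrays.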

Point of comparison: ACACGCCA, “PBM E-score of 8-mer” value 0.205 ± 0.0044. Against it:
- AAGGTTAG — lower, -0.0571 ± 0.0011
- CTCGGGCC — lower, -0.167 ± 0.0065
- GCCGGTCC — lower, -0.235 ± 0.075
- GACTCACA — higher, 0.313 ± 0.038
- AACTCACG — lower, 0.00507 ± 0.019
- CGCTCACA — higher, 0.263 ± 0.015
- GGCTCACA — within error, 0.161 ± 0.053
- CACTCACG — higher, 0.266 ± 0.052
- TACTCACA — higher, 0.371 ± 0.0028
- CACTCACA — higher, 0.377 ± 0.017
- AACTCACA — higher, 0.2436 ± 0.00066
- TGCTCACA — higher, 0.3801 ± 0.0011
- ACGAGCTA — lower, -0.118 ± 0.015
- TCAACCCA — lower, -0.174 ± 0.026
- ATACTTGC — lower, 0.0754 ± 0.026
- ATGCATCA — lower, 0.0819 ± 0.023
- CGACTGAC — lower, 0.0364 ± 0.013
- AGAGGAGC — lower, -0.0105 ± 0.083
- ACCTGTAC — lower, -0.148 ± 0.024
- GAGTAAAC — lower, -0.0192 ± 0.019
- CCCAGAAA — lower, -0.216 ± 0.045
- TAGTGTCA — higher, 0.395 ± 0.032
- AAGTGTAG — lower, 0.144 ± 0.0052
- CAGTGTCA — higher, 0.3068 ± 0.002
- AAGTGTAA — higher, 0.399 ± 0.018
- GAGTGTCA — higher, 0.4478 ± 0.0016
- AAGTGTCG — higher, 0.425
- GAGTGTCC — lower, 0.0603 ± 0.01
- GATTGTCA — higher, 0.248 ± 0.0068
- TAGTGTAA — within error, 0.216 ± 0.061
- AAGTGTCT — higher, 0.292 ± 0.033
- TCGTGTCA — higher, 0.294 ± 0.0086
- CAGTGTCG — higher, 0.266 ± 0.0072
- AGCAAAGC — lower, -0.0455 ± 0.048
- AAAGCAGT — lower, -0.167 ± 0.049
- TGAGATAA — lower, 0.0687 ± 0.09
- CACAGGGG — lower, 0.0864 ± 0.031
- ACCGTTCC — lower, -0.000825 ± 0.11
- AAGTGTCA — higher, 0.46288 ± 2.8e-05
- AAGTGTAT — lower, 0.0229 ± 0.032
- AAGTGTCC — higher, 0.2466 ± 0.0019
- CCTATGCG — lower, 0.00647 ± 0.019
- ACGCGCCA — within error, 0.201 ± 0.019
- GCACGCGA — within error, 0.186 ± 0.025
- TCACGCGA — higher, 0.3949 ± 0.0026
- GCGCGCGA — higher, 0.316 ± 0.041
- GCACGCCA — lower, 0.0542 ± 0.013
- TCGCGCCA — higher, 0.384 ± 0.009
- GCGCGCCA — within error, 0.133 ± 0.087
- TCGCGCGA — higher, 0.379 ± 0.0069
- CCGCGCGA — within error, 0.203 ± 0.03
- CCACGCGA — lower, 0.172 ± 0.028
- TCACGCCA — higher, 0.403 ± 0.0053
- CAGACAAA — lower, -0.0589 ± 0.033
- GGATACAA — lower, 0.0747 ± 0.011
- CCGCCTCG — lower, -0.0478 ± 0.058
- TAAAGAAA — lower, -0.13 ± 0.11
- CCCTAACC — lower, -0.113 ± 0.029
- ACGCGCGG — within error, 0.229 ± 0.028
- ACGCGCGA — higher, 0.393 ± 0.023
- ACGCGCGC — within error, 0.189 ± 0.056
- AAGTAGAA — lower, 0.0466 ± 0.046
- GGTGAAAA — within error, 0.126 ± 0.095
- TATGAACA — lower, -0.0802 ± 0.022
- GGTGAACA — lower, -0.0711 ± 0.04
- CGTGAACA — higher, 0.3774 ± 0.003
- AGTGAACA — lower, 0.175 ± 0.0043
- CGTGAACC — higher, 0.353 ± 0.018
- CGTGAAAA — higher, 0.329 ± 0.069
- TGTGAAAA — higher, 0.394 ± 0.048
- TGTGAACA — higher, 0.445 ± 0.0018
- AGATATTC — lower, -0.243 ± 0.033
- AGCTATTG — lower, -0.0351 ± 0.028
- ACTTAGAG — lower, -0.0957 ± 0.015
- CCCAAATC — lower, -0.108 ± 0.11
- CCAAGAGC — lower, -0.28 ± 0.06
- AGGTGAGA — higher, 0.4826 ± 0.0046
- AGGTGAAA — higher, 0.266 ± 0.045
- AAGTGAGA — higher, 0.4 ± 0.018
- GGGGGTGA — higher, 0.289 ± 0.03
- CGGTGAGA — higher, 0.257 ± 0.012
- GGGTGAGA — higher, 0.424 ± 0.0073
- AGGTGAGC — higher, 0.2602 ± 0.00092
- CAGTGAGA — within error, 0.157 ± 0.062
- AAGTGAGG — higher, 0.2725 ± 0.0021
